# Experiments:
# Assay in all cases: yeast three-hybrid, YBZ-1, SC-Leu-His + 0.5 mM 3-AT, 4 days
# Details in all cases: tags: N-Gal4 AD-HA kept; label: inside an RPR1-promoter hybrid RNA with tandem MS2 sites; ssRNA
# [1] = target: PUM1 PUF domain R4-EFG (Homo sapiens, UniProt Q14671 828-1176, N971E;H972F;Q975G)
# Procedure, shortened: (§1)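 Pumilio-1 PUF domain libraries, randomized at the three base-contacting residues of each repeat, were co-expressed with matching RNA elements from a centromeric plasmid in strain YBZ-1, which carries a LexA–MS2 coat fusion and a HIS3 reporter. Transformants grew for four days on SC-Leu (input) or on SC-Leu-His + 0.5 mM 3-AT (selection), and the repeat regions were PCR-amplified and Illumina-sequenced. The interaction score is the log change in variant frequency from input to selection. That logarithm is base 2, with a pseudocount of 1 where a variant was absent.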
# [2] = target: PUM1 PUF domain R3-RIK (Homo sapiens, UniProt Q14671 828-1176, C935R;R936I;Q939K)
# Procedure, shortened: as §1
# [3] = target: PUM1 PUF domain R3-RQL (Homo sapiens, UniProt Q14671 828-1176, C935R;R936Q;Q939L)
# Procedure, shortened: as §1
# [4] = target: PUM1 PUF domain R3-LCR (Homo sapiens, UniProt Q14671 828-1176, C935L;R936C;Q939R)
# Procedure, shortened: as §1
# [5] = target: PUM1 PUF domain R7-KWH (Homo sapiens, UniProt Q14671 828-1176, S1079K;N1080W;E1083H)
# Procedure, shortened: as §1
# [6] = target: PUM1 PUF domain R5-KNG (Homo sapiens, UniProt Q14671 828-1176, C1007K;R1008N;Q1011G)
# Procedure, shortened: as §1
# [7] = target: T1, PUM1 PUF domain R6-VFT (Homo sapiens, UniProt Q14671 828-1176, N1043V;Y1044F;Q1047T)
# T1 sequence: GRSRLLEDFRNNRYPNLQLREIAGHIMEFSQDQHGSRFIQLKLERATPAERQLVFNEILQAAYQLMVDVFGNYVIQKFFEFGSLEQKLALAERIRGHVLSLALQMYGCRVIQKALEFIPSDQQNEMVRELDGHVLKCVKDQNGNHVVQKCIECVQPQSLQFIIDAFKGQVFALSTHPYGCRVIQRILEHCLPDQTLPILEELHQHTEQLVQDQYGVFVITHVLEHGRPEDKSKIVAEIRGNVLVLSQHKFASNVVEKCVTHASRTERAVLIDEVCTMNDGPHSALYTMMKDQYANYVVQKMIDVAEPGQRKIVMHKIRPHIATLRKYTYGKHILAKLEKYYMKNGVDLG
# Procedure, shortened: as §1
# [8] = target: PUM1 PUF domain R5-KQG (Homo sapiens, UniProt Q14671 828-1176, C1007K;R1008Q;Q1011G)
# Procedure, shortened: as §1
# [9] = target: PUM1 PUF domain R3-SRG (Homo sapiens, UniProt Q14671 828-1176, C935S;Q939G)
# Procedure, shortened: as §1
# [10] = target: PUM1 PUF domain R5-TQG (Homo sapiens, UniProt Q14671 828-1176, C1007T;R1008Q;Q1011G)
# Procedure, shortened: as §1
sequence,measurement,setting,value
GGCUAGAACUAGUGGAUCCCCCGGCGCCCGGCGGCUCGAGCCCGGGUAAGUGUAUAUAGUCUGCAUGCCGCCGGGCGCCAUGCCUGCAGGUCGACUCUAGAAAACAUG,binding signal,[1],1.18 log2 enrichment (interaction score)
GGCUAGAACUAGUGGAUCCCCCGGCGCCCGGCGGCUCGAGCCCGGGUAAGUGUAAUUAGUCUGCAUGCCGCCGGGCGCCAUGCCUGCAGGUCGACUCUAGAAAACAUG,binding signal,[2],2.73 log2 enrichment (interaction score)
same,binding signal,[3],3.54 log2 enrichment (interaction score)
same,binding signal,[4],1.28 log2 enrichment (interaction score)
GGCUAGAACUAGUGGAUCCCCCGGCGCCCGGCGGCUCGAGCCCGGGUAAGUCUAAAUAGUCUGCAUGCCGCCGGGCGCCAUGCCUGCAGGUCGACUCUAGAAAACAUG,binding signal,[5],5.07 log2 enrichment (interaction score)
GGCUAGAACUAGUGGAUCCCCCGGCGCCCGGCGGCUCGAGCCCGGGUAAGUAUAAAUAGUCUGCAUGCCGCCGGGCGCCAUGCCUGCAGGUCGACUCUAGAAAACAUG,binding signal,[5],2.68 log2 enrichment (interaction score)
GGCUAGAACUAGUGGAUCCCCCGGCGCCCGGCGGCUCGAGCCCGGGUAAGUGUUAAUAGUCUGCAUGCCGCCGGGCGCCAUGCCUGCAGGUCGACUCUAGAAAACAUG,binding signal,[6],4.33 log2 enrichment (interaction score)
GGCUAGAACUAGUGGAUCCCCCGGCGCCCGGCGGCUCGAGCCCGGGUAAGUGAAAAUAGUCUGCAUGCCGCCGGGCGCCAUGCCUGCAGGUCGACUCUAGAAAACAUG,binding signal,[7],6.61 log2 enrichment (interaction score)
GGCUAGAACUAGUGGAUCCCCCGGCGCCCGGCGGCUCGAGCCCGGGUAAGUGUCAAUAGUCUGCAUGCCGCCGGGCGCCAUGCCUGCAGGUCGACUCUAGAAAACAUG,binding signal,[6],2.59 log2 enrichment (interaction score)
same,binding signal,[8],3.41 log2 enrichment (interaction score)
GGCUAGAACUAGUGGAUCCCCCGGCGCCCGGCGGCUCGAGCCCGGGUAAGUGUAAAUAGUCUGCAUGCCGCCGGGCGCCAUGCCUGCAGGUCGACUCUAGAAAACAUG,binding signal,[9],4.45 log2 enrichment (interaction score)
same,binding signal,[7],2.21 log2 enrichment (interaction score)
same,binding signal,[10],0.76 log2 enrichment (interaction score)
same,binding signal,[1],3.99 log2 enrichment (interaction score)
GGCUAGAACUAGUGGAUCCCCCGGCGCCCGGCGGCUCGAGCCCGGGUAAGUGUAAGUAGUCUGCAUGCCGCCGGGCGCCAUGCCUGCAGGUCGACUCUAGAAAACAUG,binding signal,[9],2.65 log2 enrichment (interaction score)
same,binding signal,[4],3.54 log2 enrichment (interaction score)
GGCUAGAACUAGUGGAUCCCCCGGCGCCCGGCGGCUCGAGCCCGGGUAAGUGUGAAUAGUCUGCAUGCCGCCGGGCGCCAUGCCUGCAGGUCGACUCUAGAAAACAUG,binding signal,[10],2.63 log2 enrichment (interaction score)
